# This is part of a sample that, as a whole, favours compounds with a hit. Of some 83,000 tested, about 20% had one in any assay.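 How to read the values: 0–100, growth inhibition (40 = 60% inhibited); 0, no net growth; -100 to 0, cell death (-40 = 40% of starting cells died; -100 = all dead).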 Unmarked numbers belong to inactive results. The source made the active and inactive calls. Rule for the calls: active = growth percent below 10; inactive = the rest.
# Tested on: SW-620 colon
# Experiment: NCI-60 one-dose screen, 48 h (100 = growth as untreated, 0 = no growth, -100 = all killed)
# Conditions: 10 µM unless noted
row,SMILES,growth
1,Cc1cccc(-c2ccccc2Oc2ccc3nnc(Cl)n3n2)c1,101%
2,C[C@H](NC(=O)c1ccc2c(-c3ccc(C(F)(F)F)cc3)cccc2c1)c1ccccn1,68.1%
3,Cc1ccc(C(=O)Nc2cc(-c3ccccc3)cc(C(F)(F)F)c2)cc1C#Cc1cnc2cccnn12,66.7%
4,O=[N+]([O-])c1cccc(-c2nnc3c(/C=C/c4ccc(F)cc4)nc4ccccc4n23)c1,96.1%
5,O=C1Nc2cc(-c3ccc(NS(=O)(=O)c4ccc(C(F)(F)F)cc4)cc3)ccc2/C1=C/c1ccc[nH]1,33.3%

# Tested on: MCF7 breast
# Experiment: as above
# Conditions: 10 µM unless noted
row,SMILES,growth
1,CC1=C(C(=O)Nc2ccccc2)C(c2cccc3ccccc23)n2c(nc3ccccc32)N1 (configuration not stated),38.5%
2,COc1ccc(NC(=O)CSc2nnc(-c3ccc(-c4nc5ccccc5[nH]4)cc3)o2)cc1,13.8%
3,COc1cc2cc(C(=O)N3C[C@@H](CCl)c4c3cc(OC(=O)N(C)CCSSCCN3CCOCC3)c3ccccc43)[nH]c2c(OC)c1OC,-33.5% (active)
4,CC(=O)C[n+]1cccc2c3ccccc3ccc21,77.7%
5,CC[C@]12C=CCN3CC[C@]4(C(=C(C(=O)OC)C1)Nc1cc(OC)c([C@@H]5[C@H]6O[C@H]6[C@@]6(CC)CC(C(=O)OC)=C7Nc8cc(O)ccc8[C@@]78CCN5[C@@H]68)cc14)[C@@H]32,-25.7% (active)
6,Cc1ccccc1Nc1nnc(-c2c[nH]c3ccccc23)o1,21.8%
7,COc1cncc(-c2ccc3ncnc(N4CCc5ccc(Cl)cc54)c3c2)c1,-1.93% (active)
8,Clc1ccc2c(NCCNC34CC5CC(CC(C5)C3)C4)ccnc2c1,-78.7% (active)
9,Cn1cc(-c2cc(N)n3nc(-c4c[nH]c5ccccc45)cc3n2)c2cc(Br)ccc21,-73.9% (active)
10,Cc1nn(-c2ccccc2)c2nc(C)n(CC(=O)N/N=C/c3cccc([N+](=O)[O-])c3)c(=O)c12,85.5%
11,Cc1ccc(S(=O)(=O)Nc2ccc(-c3ccc4c(c3)NC(=O)/C4=C\c3ccc[nH]3)cc2)cc1,3.35% (active)
12,O=C1c2cccc3c(N4CCN(c5ccccc5)CC4)ccc(c23)C(=O)N1c1cccc(-c2nn(-c3ccccc3)cc2-c2nc3ccccc3s2)c1,81.2%
13,COc1ccc(-c2cc(-c3cc(C(C)C)c(O)cc3C)nn2-c2ccc(S(N)(=O)=O)cc2)cc1,11%
14,Clc1ccc(-c2nc3c4c(-c5ccccc5)c(-c5ccccc5)n(Cc5ccccc5)c4ncn3n2)cc1,-2.7% (active)
15,Cc1ccc(-c2cc(C(=O)N=Nc3c(O)[nH]c4ccc(F)cc34)c3ccccc3n2)cc1,18%
16,COc1ccc(/C=C/c2nc3ccccc3n3c(-c4cccc([N+](=O)[O-])c4)nnc23)cc1,-64.5% (active)
17,O=C(c1ccc(O)cc1)C1[C@H](c2ccc(Cl)cc2)[C@@H](c2ccccc2)NC12C(=O)Nc1ccccc12 (some centres not stated),-6.29% (active)
18,N#C/C(=C1/C(=O)Nc2ccccc21)c1nnc(NC(=O)c2ccc(-n3c(=O)[nH]c4ccccc4c3=O)cc2)s1,7.69% (active)
19,CN(C(=O)CN1C(=O)/C(=C/c2ccco2)SC1=S)C1CCS(=O)(=O)C1 (configuration not stated),91.1%

row,SMILES,growth
1,COc1c2c(cc3c1C(CCc1ccccc1)N(C)CC3)OCO2 (configuration not stated),-34.4% (active)
2,COc1cc(C2CC(c3ccc(F)cc3)=Nc3c(N)nc(N)nc3N2)ccc1Oc1nc(Nc2ccc(F)cc2)nc(N(C)C)n1 (configuration not stated),7.4% (active)
3,CC(C)C[C@H](NC(=O)CNC(=O)C[C@H]1O[C@@H]2OC3(C)CC[C@H]4[C@H](C)CC[C@@H]([C@H]1C)[C@@]24O3)B(O)O,20.3%
4,Cc1[nH]nc2ccc3nc(-c4cnn(CCO)c4)c4c(c3c12)CCCC4,52.6%
5,CCCN(CCC)S(=O)(=O)c1ccc(C(=O)O)cc1.CCCN(CCC)S(=O)(=O)c1ccc(C(=O)O)cc1.[Cl][Pt+2][Cl].[NH2-].[NH2-],8.34% (active)
6,COc1ccc(N=Nc2c(N)nn3c(-c4ccc5c(c4)C=S=C5)ccnc23)cc1,31.1%
7,O=C(NNC(=O)c1ccc(OCc2nc3ccc(Cl)cc3[nH]2)cc1)Nc1ccc(Cl)c(Cl)c1,37.7%
8,Cc1nc(Nc2ccccn2)sc1C1=NNC(c2ccccc2F)C1 (configuration not stated),20.1%
9,COc1ccc(-c2nc3ccccc3n2CC(=O)N=Nc2c(O)[nH]c3ccc(Br)cc23)cc1,43.7%
10,CC[C@]12C=CCN3CC[C@@]4(c5ccc(OC)cc5N(C)[C@H]4[C@@](O)(C(=O)OC)[C@@H]1OC(=O)CCC[P+](c1ccc(OC)cc1)(c1ccc(OC)cc1)c1ccc(OC)cc1)[C@@H]32,-83% (active)
11,COc1ccc(-c2cc(C(=O)N=Nc3c(O)[nH]c4ccc(Cl)cc34)c3ccccc3n2)cc1OC,87.8%
12,Fc1ccc(Nc2nnc(-c3c[nH]c4ccccc34)o2)cc1,49.9%
13,O=C(NN1C(=O)/C(=C/C=C/c2ccc([N+](=O)[O-])o2)SC1=S)c1ccc(O)cc1,-54.4% (active)
14,Cc1cccc(-c2ccccc2Oc2ccc3nnc(Cl)n3n2)c1,95%
15,C[C@H](NC(=O)c1ccc2c(-c3ccc(C(F)(F)F)cc3)cccc2c1)c1ccccn1,26%
16,Cc1ccc(C(=O)Nc2cc(-c3ccccc3)cc(C(F)(F)F)c2)cc1C#Cc1cnc2cccnn12,39.9%
17,O=[N+]([O-])c1cccc(-c2nnc3c(/C=C/c4ccc(F)cc4)nc4ccccc4n23)c1,28.4%
18,O=C1Nc2cc(-c3ccc(NS(=O)(=O)c4ccc(C(F)(F)F)cc4)cc3)ccc2/C1=C/c1ccc[nH]1,0.78% (active)

# — PubChem BioAssay (NCI)
